Hit rate of the full screen: of about 65,000 compounds, about 2,100 (3.2%) showed an effect of 50% or more. The median lay at about -52%. Many of the other results were omitted from the sample, so strong results are more common in it than they were.

This test has as its system Plasmodium falciparum. As to the kind of experiment: Screen against P. falciparum Asexual Blood Stage (ABS), at 5uM. In kind it is functional, Dd2. To be noted: tested at 5 uM.
For `CCCOc1ncccc1CNc1nnc(C)c(C)c1C#N`, the INHIBITION is -121%.

Take `O=C(CN1CCOC(Cn2cccn2)C1)NCc1ccco1` (configuration not stated): the INHIBITION is reported as -88.2%.

Turning to `CC(=O)c1cc(CN2CCCC2c2nc3ccc(C)cc3[nH]2)cs1` (configuration not stated), the INHIBITION is 50.3%.

As to `CC(C)(NCc1ccc(C#N)cc1)c1ccc2c(c1)OCO2`, the INHIBITION is -0.993%.

For the compound `Cc1csc(C(=O)N2CC(S(=O)(=O)C3CCCCC3)C2)c1`, the INHIBITION is reported as -52%.

For the compound `CCc1nc(C2CCCN2CC(=O)NCCOc2ccccc2)no1` (configuration not stated), the INHIBITION stood at 58.6%.

For `CC(=O)N1CCN(CCNc2ncc(Br)cc2C)CC1`, the INHIBITION is listed as -22.7%.

Take `COc1c(CNC2CCCOc3ccccc32)c(C(C)C)nn1C` (configuration not stated): the INHIBITION came out at 52.2%.

`COc1ccc(CN(C)C(=O)Cc2c(C)nn(C)c2C)cc1F`: the INHIBITION is given as -154%.

`COc1ccc(NC2CCc3c2[nH]c(=O)n(C2CCCCC2)c3=O)cc1` (configuration not stated): the INHIBITION is listed as -98.2%.

Regarding `Cc1cccc(CN2C(=O)CCC23CCN(Cc2ccoc2)CC3)n1`, the INHIBITION was -81%.

`O=C(c1ncccn1)N1C[C@H]2CCC[C@@]2(COc2ccccn2)C1`: the INHIBITION is on record as 14.9%.

`Cc1nc(CCCNC(=O)Nc2cc(F)cc(F)c2)n[nH]1`: the INHIBITION was 0.825%.

Take `O=C1N(Cc2ccc(F)c(F)c2)CCCC12CCN(C1CCCCC1)C2` (configuration not stated): the INHIBITION was found to be 60.9%.

For the compound `Cc1cccc(-n2ncc3c2CCCC3NCC(C)(C)CO)c1C` (configuration not stated), the INHIBITION was -58.1%.

Regarding `COc1nccnc1N1CCC(C(=O)O)(n2ccc(C(C)(C)C)n2)CC1`, the INHIBITION is reported as -5.61%.

On to `CCc1cnc(N)nc1NCCc1ccc(OC)cc1OC`, for which the INHIBITION was -6.25%.

Take `CC(C)c1nnc2n1CCN(C(=O)c1cc(Cl)c[nH]1)C2`: the INHIBITION is 5.02%.

For `CCN1CCCC(O)(CNCc2ccccc2F)C1` (configuration not stated), the INHIBITION is reported as 40.6%.

As for `O=C(C[C@@H]1COC[C@H]2CN(Cc3ccncc3)C[C@@H]12)N1CCOCC1`, the INHIBITION is listed as -108%.

With `COc1ccc(-c2csc3c2c(N)nc(=O)n3CC(N)=O)cc1`, the INHIBITION is listed as -61.4%.

`Cc1nccc(-c2cccc(NCC(=O)N3CCCC(C)C3)c2)n1` (configuration not stated): the INHIBITION was -103%.

On to `CC(C)(C)c1nc(CNc2ccccc2SCCC(N)=O)cs1`, for which the INHIBITION is listed as -98.5%.

Turning to `CC(=O)N1CC[C@H]2[C@H](C[C@@H](Cn3cncn3)N2c2nccs2)C1`, the INHIBITION amounted to -33.8%.

On to `CCN1C[C@H]2[C@@H](C1)N(S(=O)(=O)c1ccccc1)CC[C@H]2OC`, for which the INHIBITION was 62.8%.

For the compound `COCCNC(=O)c1nnc2ccc(N3CCOCC3)cc2n1`, the INHIBITION was -19.6%.

Take `CN(C)CCN1CCOCC2(CCCN(C(=O)c3ccccn3)C2)C1` (configuration not stated): the INHIBITION is reported as -26.3%.

`NC(=O)C1CCN(c2nc3nccc(-c4ccccc4)c3c(=O)[nH]2)CC1`: the INHIBITION is on record as -99.6%.

For the compound `Cc1nc2c(c(NCC(O)C(F)(F)F)n1)CCNCC2` (configuration not stated), the INHIBITION is reported as -121%.

For `CC(=O)N1CCC2(C1)c1ccccc1S(=O)(=O)N2C` (configuration not stated), the INHIBITION is listed as -56.8%.

Take `Cc1c(C(=O)O)cnn1-c1ccc(-c2nc(C(C)(C)C)no2)cn1`: the INHIBITION is -116%.

Regarding `Cn1nccc1C(=O)N1CC[C@]2(C[C@H](OCc3ccccn3)CO2)C1`, the INHIBITION is recorded as -58%.

`COc1cccc(N2CCN(CCC(=O)NC3CCCCC3)CC2)c1`: the INHIBITION was determined as -28.7%.

In the case of `c1cc(CN2C[C@H](OCC3CCOCC3)[C@H]3COC[C@H]32)co1`, the INHIBITION was -93%.

Consider `Cc1noc(C)c1CNC1CCN(c2ccccc2OC(F)F)C1` (configuration not stated), for which the INHIBITION is listed as 63.7%.

For `CCOC1CCC2(CCN(C(=O)c3csnn3)CC2)c2ccccc21` (configuration not stated), the INHIBITION was -79.6%.

With `O=C(c1cccc2cccnc12)N1CCCC(n2ccnc2)C1` (configuration not stated), the INHIBITION is recorded as 55.4%.

As to `CCc1cc(C(=O)N2CCCC(Cc3ccc(NC)nn3)C2)on1` (configuration not stated), the INHIBITION was -89.6%.

In the case of `COc1ccc2nnc(CCCC(=O)NCc3ccccc3OC)n2n1`, the INHIBITION is recorded as -64.6%.

As for `N#Cc1ccc(NCCCN2C(=O)COc3ccccc32)nc1`, the INHIBITION is recorded as -30.6%.

As for `CN(C)S(=O)(=O)N1CCC(Oc2cccnn2)CC1`, the INHIBITION was -57.2%.

`COc1ccc(-c2csc3c2c(N)nc(=O)n3CCN(C)C)cc1`: the INHIBITION is -27.7%.

Regarding `COc1ccc2c(c1)C(=O)NC1(CC2)CCN(Cc2cccnc2)C1` (configuration not stated), the INHIBITION is recorded as -50.6%.

Turning to `CC(C)C1CN(C(=O)c2cn3cc(Cl)cnc3n2)CCCN1CC1CC1` (configuration not stated), the INHIBITION was -26.8%.

`COc1ccc(C2=Nn3c(CN)nnc3-c3ccccc3C2)cc1`: the INHIBITION is 64.8%.

Take `COc1cccc(CN(C)C(=O)c2ccc(NC(C)=O)s2)c1OC`: the INHIBITION was found to be -83.5%.

`CN(Cc1ccc(-n2cccn2)cc1)c1nc(N)nc2c1CCNCC2`: the INHIBITION was 58.4%.

For `N#Cc1cccnc1OC1CCN(S(=O)(=O)c2ccc(Br)cc2)CC1`, the INHIBITION was -92.6%.

Take `CCN(CC)Cc1cn2c(n1)CN(C1CCOC1)CC2` (configuration not stated): the INHIBITION is listed as -107%.

`COCCN1CCC(c2nc3ccc(N4CCCC4)cn3n2)CC1`: the INHIBITION is recorded as -45.6%.

In the case of `CN1[C@@H]2CC[C@H]1CN(c1nc(-c3ccncc3)nc3c1cnn3C)CC2`, the INHIBITION is reported as -86.6%.

As for `O=C(O)CNc1cc(-c2nccnc2N2CCCC2)c2cc[nH]c2n1`, the INHIBITION was -6.02%.

Regarding `Cc1cc(C)c2nc(CN3CCCC(c4cc[nH]n4)C3)cc(O)c2c1` (configuration not stated), the INHIBITION amounted to 54.4%.

Turning to `Cc1cccc(CN2CCCC2c2cncc(Nc3nncs3)n2)c1` (configuration not stated), the INHIBITION worked out at 52.5%.

For `O=C1CC2(CCCNC2)C(=O)N1Cc1cccc(F)c1` (configuration not stated), the INHIBITION was -47.2%.

Regarding `CN(C)C(=O)c1cnc2n1CCN(Cc1cccnc1)C2`, the INHIBITION was -6.2%.

As to `Cn1cc([C@@H]2CN(S(=O)(=O)c3ccccc3F)C[C@H]2N)c2ccncc21`, the INHIBITION worked out at 63.4%.
